From PubChem
The list is not random: actives were taken first. Their share in the collection is about 21%.
CHX counter: counter-screen for Shiga toxin inhibitors: cycloheximide protein synthesis inhibition | cell reporter, cycloheximide protein synthesis inhibition counterscreen | max response, % | 300,000 compounds, 12% hits | AID 2314; in the data active means max response mostly above about 13%, no sharp cut-off; inactive means mostly below about 14%; further: read at 38.3 µM for the half of the compounds with a filed dose; 0% is about no effect
Pf growth 96h: inhibits malaria parasite growth, 96 h | P. falciparum luciferase reporter growth, 96 h | Potency, µM (doses to about 28.7 µM), for the others: at the highest dose activity change, negative = inhibition, actives largely listed as inhibitors | 320,000 compounds, 6.9% hits | AID 504834; further: potency means the concentration at half of the fitted maximal effect; on the % scale 0 is the no-effect control and ±100 the full control effect
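Parasite growth measured via integrated firefly luciferase reporter in P. falciparum. Infected erythrocytes at 2% hematocrit, 0.05% parasitemia final were treated 96 hours at 37 C under 5% CO2, and luminescence was read.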
Shiga inhibitor: inhibitors of Shiga toxin in Vero cells; inhibition, % at 38.7 µM; Vero cells, Shiga toxin protein synthesis inhibition reporter; 290,000 compounds, 9.2% hits; in the data active means inhibition mostly above about 28%, no sharp cut-off; inactive means mostly below about 43%; further: 0% is about no effect
Pf growth 48h: P. falciparum growth inhibition at 48 hours (one generation). P. falciparum luciferase growth in erythrocytes, 48 h. Potency, µM (highest dose often 28.7 µM), without a hit: at the highest dose activity change, negative = inhibition, most hits filed as inhibitors. 310,000 compounds, 5.9% hits. AID 504832; further: potency means the concentration at half of the fitted maximal effect; on the % scale 0 is the no-effect control and ±100 the full control effect
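Parasite viability was followed by luminescence of a genomically integrated firefly luciferase. Cultures held 0.1% parasitemia at 2% hematocrit (final), incubated under 5% CO2 at 37 C.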
An asterisk follows results filed as active; i = inactive; ? = inconclusive; nt = not tested or not shown; [ ] = dose if it differs, or a comment. Unless noted, the call rests on the fitted dose curve; in most records, active means well fitted inhibition curve with a large enough effect; inconclusive means small, poorly fitted or top-dose-only effect, or another doubt; inactive means no such curve, though single readings can be large or run the other way.

SMILES	CHX counter	Pf growth 96h	Shiga inhibitor	Pf growth 48h
COc1ccc2nc(NC(=O)CCNC(=O)c3ccccc3Cl)sc2c1	32.6*	44.0%	76.6*	6.6%
CCc1ccc(OCc2ccc(C(=O)OC)o2)cc1	67.4*	-38.0%	153.7*	159.5%
CCOc1ccc(Cn2nnc(C(=O)NCc3ccc(OC)cc3)c2N)cc1	-3.2	0.928µM*	-9.3	10.3%
CCN(CC)S(=O)(=O)c1ccc(=O)n(CC(=O)N2Cc3ccccc3CC2C(N)=O)c1 (stereo not drawn)	nt	-5.2%	nt	-5.4%
Cc1nc(N2CCOCC2)nc2c1CCC2	12.6	27.8%	20.6	34.6%
Cc1cccc(NC(=O)c2ccc3c(c2)CCN3S(C)(=O)=O)c1C	18.1*	322.8%	nt	-2.2%
Cc1nc2ccc(NC(=O)Cc3cccs3)cc2s1	29.4*	-29.6%	59.6*	i
CCNc1nc(ON=C(C)C)nc(N(C)C)n1	-3.1	?	-7.1	8.28µM*
CC(C)Cn1c(N)c(C(=O)CSc2nc3ncc(Cl)cc3[nH]2)c(=O)n(C)c1=O	nt	10.4µM*	nt	?
COc1ccccc1C(=O)O[C@H]1[C@H](Cc2ccccc2)NS(=O)(=O)[C@H]2C[C@@H]3C=C[C@]12O3	nt	5.86µM*	nt	?
COc1ccc(NS(=O)(=O)c2cccc(C(=O)N/N=C/c3ccc(O)cc3)c2)cc1	0.8	2.5%	16.5	-30.5%
CN=C(C)c1c(O)c2ccccc2oc1=O	18.1*	26.2%	20.3	nt
CCOc1ccc(NC(=O)CN2CCN(S(=O)(=O)c3ccc(Cl)cc3)CC2)cc1	-2.4	12.6%	-11.0	?
O=C(CN1CCN(Cc2ccc(Cl)cc2)CC1)N1CCc2ccccc21	-5.9	?	-6.1	-17.1%
O=C(Nc1ccc(CN2CCOCC2)cc1)c1cccc(-c2cc3ccccc3oc2=O)c1	8.8	-2.3%	32.0	?
CNc1ccc(-c2nc3ccccc3s2)cc1	-17.6	nt	-8.4	nt
Cc1cccc(C(=O)N/N=C/c2ccc(OCC(=O)N3CCCCC3)cc2)c1	3.9	-13.1%	23.4	?
CCN(C(=O)c1cn(C)c(=O)c2cc(OC)c(OC)cc12)c1ccccc1C	-1.6	nt	-5.9	5.2%
CCn1cc(S(=O)(=O)NC2CCCCC2)cn1	-1.8	?	-18.2	-9.2%
O=C(CSc1cccs1)Nc1ccc(Cl)cc1	53.5*	43.8%	50.2*	82.1%
CSc1ccccc1OCc1cc(C(=O)NCCn2nc(C)cc2C)no1	10.7*	8.0%	6.4	?
CCOC(=O)c1nn(-c2ccc(F)cc2)c(=O)cc1OCC(=O)Nc1ccc(OCC)cc1	nt	21.1%	nt	32.0%
COC(=O)CC1C(=O)NCCN1C(=S)Nc1cccc(C)c1 (stereo not drawn)	-3.7	13.2%	-9.7	-0.2%
COc1ccc(N(CC(=O)N2c3ccccc3CC2C)S(=O)(=O)c2c(C)noc2C)cc1 (stereo not drawn)	-1.4	-20.6%	13.5	11.7µM*
Cn1nc(Cc2n[nH]c(=S)n2C)c2ccccc2c1=O	-2.7	8.9%	-11.5	-6.1%
SMILES	CHX counter	Pf growth 96h	Shiga inhibitor	Pf growth 48h
COc1ccccc1OCC(=O)NNC(=O)c1ccc2c(=O)n3c(nc2c1)CCC3	12.8	9.9%	-8.6	96.5%
CCc1ccc(C(=O)CSc2nc3ccccc3c(=O)[nH]2)cc1	13.8*	10.4µM*	30.1	nt
COC(=O)C/C=N/N=C1/NC(=O)/C(=C/C(=O)O)S1	-1.0	9.28µM*	27.8	?
CCOC(=O)c1c(CN2CCN(Cc3ccccc3)CC2)n(C)c2cc(Br)c(OC)cc12	-0.9	?	-1.4	nt
O=C(NCCCN1CCOCC1)c1cc(C(=O)C2CCCCC2)c[nH]1	-4.7	0.0%	-4.9	10.4µM*
O=C(c1ccc(S(=O)(=O)N2CCCCC2)cc1)N1CCN(CCN2C(=O)c3cccc4cccc(c34)C2=O)CC1	-5.5	3.29µM*	-7.6	?
CC(C)CCNC(=O)CN(C(=O)CCC(=O)Nc1nccs1)c1ccc2c(c1)OCCO2	35.4*	3.0%	68.4*	63.7%
CC1CCC(NC(=O)c2ccc3c(c2)OCO3)CC1 (stereo not drawn)	43.1*	1.5%	52.7*	194.8%
COc1ccc(CC(N)C(=O)N[C@H]2[C@@H](O)[C@H](n3cnc4c(N(C)C)ncnc43)O[C@@H]2CO)cc1 (stereo partly drawn)	-6.7	nt	-7.1	nt
COc1ccc(C(=O)NC=C2C(=O)OC(C)(C)OC2=O)cc1	11.0	38.7%	-6.7	17.6%
